Assay outcomes deposited in PubChem by National Center for Advancing Translational Sciences (NCATS).
Compounds with a hit are over-represented: about 18% of the library has one in this group of screens.
CtBP-E1A blk – qHTS Assay for Inhibitors of the CtBP/E1A Interaction; AlphaScreen GST-E1A/His-CtBP binding, 1536-well; stronger effect = lower value; activity change, % (test concentration not listed); 340,000 compounds, 0.49% hits; AID 651724, 2012; in the data active = activity change below about -65%; inconclusive = mostly about -30% to -63%
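Steps: dispense buffer (Tris pH 8.0, NaCl 300 mM, TCEP 1 mM, BSA, Tween 20); add 5X protein mix (GST-E1A, His-CtBP, 125 nM each); pin 23 nL compound; 2 h at 37 °C, dark; add 5X beads (50 ug/mL); 1 h; read.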
TDP1 inh – qHTS Assay for Inhibitors of Tyrosyl-DNA Phosphodiesterase (TDP1); Potency, µM (doses to about 130 µM), most hits filed as inhibitors; Tyrosyl-DNA phosphodiesterase 1 (Homo sapiens), Q9NUW8; 350,000 compounds, 0.28% hits; AID 485290, 2010; recombinant TDP1, AlphaScreen DNA substrate cleavage; also: nearly all actives have a fitted effect of over 40% in size
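E. coli-derived human Tdp1, 1 nM final. Cpd preinc 15 min RT; substrate 15 nM final, 5 min RT; AS bead mix 10 ug/ml final, 10 min RT. Signal loss = tyrosine-FITC cleavage. No-enzyme wells = max signal.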
TDP1 cell CPT – qHTS for Inhibitors of human tyrosyl-DNA phosphodiesterase 1 (TDP1): qHTS in cells in presence of CPT. Potency, µM (doses to about 46.2 µM), actives largely listed as inhibitors. 420,000 compounds, 12% hits. chicken DT40 Tdp1-/-;hTDP1 cells + 20 nM CPT, ATP luminescence, 48 h; also: nearly all actives have a fitted effect of over 55% in size
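Chicken DT40 Tdp1-/- cells complemented with human TDP1, 400 cells/well, exposed to compounds plus 20 nM camptothecin for at least 48 h at 37 C; viability read as ATP content by CellTiter-Glo luminescence.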
Six1-Eya2 blk – qHTS Assay for Inhibitors of the Six1/Eya2 Interaction | Homeobox protein SIX1 (Homo sapiens) + Protein phosphatase EYA2 (Homo sapiens), … | AlphaScreen GST-Six1/His-Eya2 binding, biochemical; stronger effect = lower value | AID 651725, 2012 | activity change, % (test concentration not listed) | 360,000 compounds, 0.56% hits; in the data active = activity change below about -65%; inconclusive = mostly about -30% to -63%
Target sequence (O00167 whole entry, looked up): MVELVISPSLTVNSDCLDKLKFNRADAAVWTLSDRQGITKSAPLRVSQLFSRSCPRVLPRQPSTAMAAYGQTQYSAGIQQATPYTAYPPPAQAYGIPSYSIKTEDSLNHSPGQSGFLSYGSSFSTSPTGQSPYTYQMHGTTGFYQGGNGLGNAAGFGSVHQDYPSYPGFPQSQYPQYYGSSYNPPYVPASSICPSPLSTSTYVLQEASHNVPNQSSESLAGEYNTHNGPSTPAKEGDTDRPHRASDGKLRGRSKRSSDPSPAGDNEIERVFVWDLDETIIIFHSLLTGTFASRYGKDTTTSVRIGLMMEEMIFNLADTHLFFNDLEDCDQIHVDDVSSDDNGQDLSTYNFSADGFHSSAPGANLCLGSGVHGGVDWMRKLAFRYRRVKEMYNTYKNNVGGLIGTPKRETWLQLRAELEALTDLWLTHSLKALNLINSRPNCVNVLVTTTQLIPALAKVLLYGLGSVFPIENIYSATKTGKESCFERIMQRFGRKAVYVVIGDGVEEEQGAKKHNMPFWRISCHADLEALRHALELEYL
Target sequence (Q15475 whole entry, looked up): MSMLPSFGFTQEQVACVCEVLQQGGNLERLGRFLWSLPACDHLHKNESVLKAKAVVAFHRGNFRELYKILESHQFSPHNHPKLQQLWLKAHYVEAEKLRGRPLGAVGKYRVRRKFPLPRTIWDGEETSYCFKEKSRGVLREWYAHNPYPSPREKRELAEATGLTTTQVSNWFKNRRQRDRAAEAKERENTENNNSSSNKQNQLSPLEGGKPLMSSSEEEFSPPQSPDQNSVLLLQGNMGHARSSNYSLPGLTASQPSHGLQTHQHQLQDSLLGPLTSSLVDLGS
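GST-Six1 + His-Eya2 (5X stock: 250/500 nM); Tris pH 8.0, 300 mM NaCl, 0.05% BSA, 0.02% Tween 20; GSH donor/Ni acceptor beads; 1 h 37 °C dark; AlphaScreen readout.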
TDP1 cell noCPT – qHTS for Inhibitors of human tyrosyl-DNA phosphodiesterase 1 (TDP1): qHTS in cells in absence of CPT; DT40 Tdp1-/- hTDP1 cells, no CPT, ATP luminescence, 48 h; Potency, µM (doses to about 46.2 µM), usual class: inhibitors; 420,000 compounds, 15% hits; also: nearly all actives have a fitted effect of over 55% in size
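Growth kinetics read by CellTiter-Glo luminescence after ≥48 hr at 37 °C. Cells: DT40 Tdp1-/- stably carrying human TDP1, 400 per well, compound exposure in the absence of CPT (DMSO vehicle).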
IL-1B inflam inh – qHTS for Inhibitors of Inflammasome Signaling: IL-1-beta AlphaLISA Primary Screen; THP-1 LPS/ATP IL-1B secretion, AlphaLISA, 16 h; stronger effect = lower value; activity change, % at 57.5 µM; 360,000 compounds, 4.7% hits; AID 743279, 2014; in the data active = activity change below about -50%; inconclusive = mostly about -30% to -49%
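THP-1 cells pretreated 1 hr with compounds (up to 57.5 uM final), then stimulated with LPS (250 ng/mL final) plus ATP (1.25 mM final); secreted IL-1B measured by AlphaLISA after 16 hr, decreased signal indicating inhibition.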
Of the large screens only hits and unclear results are named; the others gave an inactive call. Unless noted, calls follow the shape of the dose curve; as a rule, active = well fitted curve in the direction sought with a large enough effect; inconclusive = small, poorly fitted or top-dose-only effect, or another doubt; inactive = no such curve, though single readings can be large; an effect the other way counts as inactive or inconclusive.

CC1CCN(c2ccc(C(=O)Nc3ccc4c(c3)OCO4)cc2[N+](=O)[O-])CC1	CtBP-E1A blk inconclusive, TDP1 cell CPT 10µM, Six1-Eya2 blk inconclusive, TDP1 cell noCPT 9.2µM, IL-1B inflam inh -141
CC(C)OCCOc1ccc2oc(-c3ccco3)cc(=O)c2c1	TDP1 cell noCPT inconclusive, IL-1B inflam inh -66.5 (no result: TDP1 inh)
CCOc1ccc(-n2c(C)cc(/C=N/NC(=O)C(N)=O)c2C)cc1	none
COc1ccc(C(=O)/C(=C\c2sccc2C)c2nc3ccccc3o2)cc1	none (no result: CtBP-E1A blk, TDP1 cell CPT, Six1-Eya2 blk, TDP1 cell noCPT, IL-1B inflam inh)
Cc1ccccc1-c1n[nH]c(=S)n1/N=C/C=C/c1ccco1	TDP1 cell CPT inconclusive, TDP1 cell noCPT 18µM (no result: TDP1 inh)
COc1ccc2nc(SCC(=O)Nc3ccc4c(c3)OCCO4)[nH]c2c1	none
COc1ccc(-c2oc3c(c2C(=O)OCCCO)C(OCCCCCO)CCC3)cc1 (stereo not drawn)	TDP1 cell CPT inconclusive, TDP1 cell noCPT inconclusive (no result: TDP1 inh)
O=c1[nH]cnc2c1ncn2C1CCC(CO)O1 (stereo not drawn)	TDP1 cell CPT 13µM, TDP1 cell noCPT inconclusive (no result: TDP1 inh)
COc1ccc(C(=O)CC(=O)C(=O)Nc2cccc([N+](=O)[O-])c2C)cc1	TDP1 cell CPT 21µM, TDP1 cell noCPT 16µM (no result: TDP1 inh)
COc1ccc2nc(NC(=O)c3ccc([N+](=O)[O-])o3)sc2c1	TDP1 cell CPT 23.1µM, TDP1 cell noCPT 13µM, IL-1B inflam inh -87.9 (no result: TDP1 inh)
CCc1ccccc1NC(=O)Cn1c(=O)n(-c2ccccc2)c(=O)c2oc3ccccc3c21	TDP1 cell CPT inconclusive, TDP1 cell noCPT inconclusive (no result: CtBP-E1A blk, Six1-Eya2 blk, IL-1B inflam inh)
CCCC(=O)Nc1cc(C(=O)O)ccc1Sc1ccccc1	none
COc1ccc(/C=C2/SC(=O)N(CCNC(=O)C3COc4ccccc4O3)C2=O)cc1 (stereo not drawn)	TDP1 cell CPT inconclusive, TDP1 cell noCPT 21µM
CCCN(CCC)C(=O)c1ccc2c(c1)N(Cc1ccccc1)C(=O)CS2=O (stereo not drawn)	TDP1 cell CPT inconclusive, TDP1 cell noCPT inconclusive, IL-1B inflam inh inconclusive
Cc1ccc(OCC(=O)c2cc(C)n(C)c2C)c([N+](=O)[O-])n1	none
O=C(NCc1cccc(F)c1)c1ccc(NC(=O)c2nsc3ccccc23)cc1	TDP1 cell CPT inconclusive, TDP1 cell noCPT inconclusive (no result: CtBP-E1A blk, Six1-Eya2 blk, IL-1B inflam inh)
CCOc1ccc2nc(N3CCCC(C(=O)Nc4ccc(CC)cc4)C3)sc2c1 (stereo not drawn)	TDP1 cell CPT 16µM, TDP1 cell noCPT 10µM (no result: CtBP-E1A blk, Six1-Eya2 blk, IL-1B inflam inh)
COC(=O)CCCN=C1SCCN1Cc1ccccc1	none (no result: TDP1 inh)
O=C(CN(C(=O)CNC(=O)c1ccco1)c1ccc(F)c(Cl)c1)NC1CCCCC1	none (no result: TDP1 inh)
CN(Cc1ccccc1)C(=O)CN(C1CCCCC1)S(C)(=O)=O	none
Cc1ccc(NC(=O)c2cccc(S(=O)(=O)N3CCN(c4ccc(F)cc4)CC3)c2)nc1	TDP1 cell CPT 15µM, TDP1 cell noCPT inconclusive
Cc1cc(C)cc(NC(=O)C(c2ccccc2)N2CCN(CC(=O)NC3CC3)CC2)c1 (stereo not drawn)	none
Cc1nn(-c2ccccc2)c2c1N(CCCC(=O)NC(C)c1ccccc1)C(=O)CS2 (stereo not drawn)	TDP1 cell CPT 14.6µM, TDP1 cell noCPT inconclusive (no result: CtBP-E1A blk, Six1-Eya2 blk, IL-1B inflam inh)
CC(C)NC(=O)N(C)C[C@H]1OCc2cnnn2CCCC(=O)N([C@H](C)CO)C[C@H]1C	none (no result: TDP1 inh)
O=C(CCS(=O)(=O)c1ccccc1)Nc1nc2cc3c(cc2s1)OCCO3	TDP1 cell CPT inconclusive, TDP1 cell noCPT inconclusive, IL-1B inflam inh inconclusive
Oc1ccc(/C=N/NC(=S)Nc2cccnc2)c(O)c1	CtBP-E1A blk -82, TDP1 cell CPT inconclusive, Six1-Eya2 blk -90, TDP1 cell noCPT 8.2µM, IL-1B inflam inh -65
CC(C)CC1C(=O)N(Cc2cn(CCC3OCCO3)nn2)CCS(=O)(=O)N1Cc1ccc(-c2ccc(F)nc2)cc1 (stereo not drawn)	none (no result: TDP1 inh)
Cc1nn(-c2ccccc2)c(C)c1NC(=O)COC(=O)c1ccc(NC(=O)CC#N)cc1	none (no result: TDP1 inh)
